# Measurements taken from PubChem BioAssay (EPA / NIEHS).
# The source made the active and inactive calls. The calls were made as follows: active = hit-call score of the fitted dose curve at least 0.9, where 1 is the maximum; inactive = score below 0.9.
# What was measured:
# [1] = ATG_CRE_CIS: Attagene CIS-FACTORIAL HepG2 Assay for human cAMP Responsive Element (CRE) binding protein 3 (AID 2282926); conditions: HepG2 CRE cis-reporter, Attagene multiplexed mRNA; actives raise or lower the signal
# Method in brief: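 Liver-derived HepG2, transfected with a CRE-containing reporter panel, exposed 24 h; transcript levels sized and quantified by capillary electrophoresis of labelled amplicons; signal changes either way referenced to vehicle.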
# [2] = molecular target: CCAAT/enhancer-binding protein beta (Homo sapiens) (UniProt P17676); test: ATG_C_EBP_CIS: Attagene CIS-FACTORIAL HepG2 Assay for human CCAAT/Enhancer Binding Protein (C/EBP) beta (AID 2282927); conditions: HepG2 Attagene cis-factorial transcription factor reporter; actives raise or lower the signal
# Chain of CCAAT/enhancer-binding protein beta (Homo sapiens) (P17676 whole entry, looked up): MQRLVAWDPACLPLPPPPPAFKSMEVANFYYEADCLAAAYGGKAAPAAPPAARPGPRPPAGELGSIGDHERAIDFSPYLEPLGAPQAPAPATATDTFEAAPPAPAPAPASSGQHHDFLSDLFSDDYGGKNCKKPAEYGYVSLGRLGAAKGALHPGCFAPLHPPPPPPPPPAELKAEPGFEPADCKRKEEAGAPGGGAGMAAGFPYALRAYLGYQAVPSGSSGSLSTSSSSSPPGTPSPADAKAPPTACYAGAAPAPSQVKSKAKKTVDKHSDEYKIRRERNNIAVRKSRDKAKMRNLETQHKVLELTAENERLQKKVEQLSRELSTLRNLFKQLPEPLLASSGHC
# Method in brief: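 HepG2 transiently transfected with multiplexed reporter units under cis-regulatory promoters reporting endogenous C/EBPb activity. After 24 h exposure, reporter mRNA assayed by RT-PCR, fluorescent labelling, HpaI digestion and capillary electrophoresis; bidirectional fitting versus DMSO.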
# [3] = ATG_CMV_CIS: Attagene CIS-FACTORIAL HepG2 Assay for human CMV (Internal Marker) (AID 2282928); conditions: HepG2 CMV promoter reporter, transcription factor profiling; actives raise or lower the signal;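 also: endpoint acts as a background internal control marker rather than a target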
# Method in brief: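 Reporter transcripts from transfected HepG2 cells are isolated after 24 h of chemical dosing, reverse-transcribed and amplified. Fragments labeled with 6-FAM are cut with HpaI and quantified by capillary electrophoresis; DMSO defines baseline.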
# [4] = ATG_DR4_LXR_CIS: Attagene CIS-FACTORIAL HepG2 Assay for human Liver X Receptor (LXR), DR4 submotif (AID 2282929); conditions: HepG2 Attagene DR4 cis-reporter, mRNA transcription; actives raise or lower the signal
# Method in brief: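 Measures endogenous transcription factor activity via a DR4-driven reporter transcript in human HepG2 cells. Compounds incubated 24 h; mRNA quantified by RT-PCR and capillary electrophoresis, analysed as gain or loss of signal versus DMSO.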
# [5] = molecular target: Aryl hydrocarbon receptor (Homo sapiens) (UniProt P35869); test: ATG_Ahr_CIS: Attagene CIS-FACTORIAL HepG2 Assay for human Aryl Hydrocarbon Receptor (Ahr) (AID 2282930); conditions: HepG2 AhR cis-factorial reporter transcription; actives raise or lower the signal
# Chain of Aryl hydrocarbon receptor (Homo sapiens) (P35869 whole entry, looked up): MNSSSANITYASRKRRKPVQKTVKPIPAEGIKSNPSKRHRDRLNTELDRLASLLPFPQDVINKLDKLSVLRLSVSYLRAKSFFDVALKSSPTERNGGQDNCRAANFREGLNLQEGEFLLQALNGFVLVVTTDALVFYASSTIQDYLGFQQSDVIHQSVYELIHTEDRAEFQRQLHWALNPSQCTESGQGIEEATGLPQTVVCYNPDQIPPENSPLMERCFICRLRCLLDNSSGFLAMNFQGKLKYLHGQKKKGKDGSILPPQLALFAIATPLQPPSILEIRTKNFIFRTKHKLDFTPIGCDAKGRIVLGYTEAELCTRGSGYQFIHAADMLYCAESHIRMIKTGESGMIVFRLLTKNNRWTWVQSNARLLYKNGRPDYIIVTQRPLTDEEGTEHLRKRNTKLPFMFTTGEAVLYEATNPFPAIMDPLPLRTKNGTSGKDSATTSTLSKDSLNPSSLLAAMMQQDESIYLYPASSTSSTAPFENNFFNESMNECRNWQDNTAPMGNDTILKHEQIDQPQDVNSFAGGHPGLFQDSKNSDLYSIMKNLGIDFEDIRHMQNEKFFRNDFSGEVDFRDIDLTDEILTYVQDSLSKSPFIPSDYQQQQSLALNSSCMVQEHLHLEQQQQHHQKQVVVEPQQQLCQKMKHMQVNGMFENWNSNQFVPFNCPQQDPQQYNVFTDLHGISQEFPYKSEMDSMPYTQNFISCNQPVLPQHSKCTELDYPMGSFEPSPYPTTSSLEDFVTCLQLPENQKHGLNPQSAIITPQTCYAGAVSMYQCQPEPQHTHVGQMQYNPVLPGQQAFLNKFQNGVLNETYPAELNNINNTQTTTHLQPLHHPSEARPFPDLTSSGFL
# Method in brief: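 HepG2 cells transiently transfected with cis-element-driven multiplexed reporter units; endogenous AhR activity read as reporter mRNA 24 h after dosing, via RT-PCR, 6-FAM labelling, HpaI digestion and capillary electrophoresis. Bidirectional fit relative to DMSO.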
# [6] = ATG_AP_1_CIS: Attagene CIS-FACTORIAL HepG2 Assay for human Activator Protein 1 (AP-1) (AID 2282931); conditions: HepG2 Attagene cis-factorial AP-1 reporter mRNA; actives raise or lower the signal
# Method in brief: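 Bidirectional concentration-response fitting against DMSO controls. Underlying signal: reporter mRNA from cis-promoter constructs in transiently transfected HepG2, measured after 24 h by RT-PCR and capillary electrophoresis.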
# [7] = ATG_AP_2_CIS: Attagene CIS-FACTORIAL HepG2 Assay for human Activator Protein 2 (AP-2) (AID 2282932); conditions: HepG2 AP-2 cis-reporter, Attagene transcription factor profiling; actives raise or lower the signal
# Method in brief: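 Read-out: fluorescent reporter mRNA via RT-PCR and capillary electrophoresis, 24 h post-dose in transiently transfected HepG2. Endogenous factors drive cis-promoter reporters; gain or loss of signal fitted bidirectionally against DMSO.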
# [8] = ATG_BRE_CIS: Attagene CIS-FACTORIAL HepG2 Assay for human Bone Morphogenetic Protein (BMP) Response Element (BRE) (AID 2282933); conditions: HepG2 BMP response element reporter, Attagene transcription factor profiling; actives raise or lower the signal
# Method in brief: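 HepG2 cells transiently transfected with CIS reporter units (endogenous TF activity, BMP response element), dosed 24 h. Reporter mRNA quantified by RT-PCR, fluorescent labelling and capillary electrophoresis; bidirectional fit vs DMSO baseline.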
# [9] = molecular target: Retinoic acid receptor alpha (Homo sapiens) (UniProt P10276); test: ATG_DR5_RAR_CIS: Attagene CIS-FACTORIAL HepG2 Assay for human Retinoic Acid Receptor Alpha (RARE), DR5 submotif (AID 2282934); conditions: HepG2 Attagene cis-factorial RARE DR5 reporter, mRNA; actives raise or lower the signal;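 as to AC50: reporter responds to endogenous RAR alpha beta and gamma in HepG2 not RARA alone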
# Chain of Retinoic acid receptor alpha (Homo sapiens) (P10276 whole entry, looked up): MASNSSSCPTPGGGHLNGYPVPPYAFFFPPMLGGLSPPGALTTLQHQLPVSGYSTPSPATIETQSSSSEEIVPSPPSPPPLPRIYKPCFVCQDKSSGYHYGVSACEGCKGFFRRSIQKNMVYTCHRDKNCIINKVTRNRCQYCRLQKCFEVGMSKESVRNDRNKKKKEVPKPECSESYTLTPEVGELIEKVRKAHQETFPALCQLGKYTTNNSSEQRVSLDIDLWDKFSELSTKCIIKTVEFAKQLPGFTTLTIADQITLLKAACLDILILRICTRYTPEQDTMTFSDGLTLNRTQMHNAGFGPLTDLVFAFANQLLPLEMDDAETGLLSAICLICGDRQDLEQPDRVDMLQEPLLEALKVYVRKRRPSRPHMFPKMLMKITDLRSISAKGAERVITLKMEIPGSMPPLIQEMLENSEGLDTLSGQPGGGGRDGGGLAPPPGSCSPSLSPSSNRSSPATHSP
# Method in brief: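 HepG2 cells transiently transfected with multiplexed reporter units; DR5 cis-element drives reporter through endogenous transcription factors. After 24 h dosing, reporter mRNA quantified by RT-PCR, fluorescent labeling, HpaI digestion and capillary electrophoresis; bidirectional fitting versus DMSO.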
# [10] = molecular target: Transcription factor E2F1 (Homo sapiens) (UniProt Q01094); test: ATG_E2F_CIS: Attagene CIS-FACTORIAL HepG2 Assay for human E2F Transcription Factor 1 (AID 2282935); conditions: HepG2 Attagene cis-reporter, E2F reporter RNA transcripts; actives raise or lower the signal
# Chain of Transcription factor E2F1 (Homo sapiens) (Q01094 whole entry, looked up): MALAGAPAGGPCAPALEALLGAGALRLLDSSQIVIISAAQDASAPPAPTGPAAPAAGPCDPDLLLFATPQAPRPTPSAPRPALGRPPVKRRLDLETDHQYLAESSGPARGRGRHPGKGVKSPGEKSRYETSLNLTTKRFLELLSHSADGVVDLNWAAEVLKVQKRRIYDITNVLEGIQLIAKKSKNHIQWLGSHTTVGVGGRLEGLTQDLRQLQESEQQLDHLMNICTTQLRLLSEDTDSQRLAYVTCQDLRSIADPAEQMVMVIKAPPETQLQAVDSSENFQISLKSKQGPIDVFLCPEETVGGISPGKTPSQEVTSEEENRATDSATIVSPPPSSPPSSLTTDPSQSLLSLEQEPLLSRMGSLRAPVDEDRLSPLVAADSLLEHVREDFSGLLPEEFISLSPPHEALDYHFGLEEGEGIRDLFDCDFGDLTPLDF
# Method in brief: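 Transient MRTU transfection of HepG2; 24 h compound exposure; RNA → oligo(dT) RT → PCR → FAM label → HpaI cut → CE fluorescence. Gain/loss of signal fit against DMSO.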
Structure (SMILES),outcome [1],outcome [2],outcome [3],outcome [4],outcome [5],outcome [6],outcome [7],outcome [8],outcome [9],outcome [10],AC50 [3],AC50 [4],AC50 [6],AC50 [1],AC50 [2],AC50 [7],AC50 [9],AC50 [10],AC50 [8],AC50 [5]
CCCCC(CC)COC(=O)c1ccccc1O (stereo not given),inactive,inactive,inactive,inactive,inactive,inactive,inactive,inactive,inactive,inactive,,,,,,,,,,
C1CN(SSN2CCOCC2)CCO1,inactive,inactive,inactive,inactive,inactive,inactive,inactive,inactive,inactive,inactive,,,,,,,,,,
O=C(c1ccccc1)C1CCC1,inactive,inactive,inactive,inactive,inactive,inactive,inactive,inactive,inactive,inactive,,,,,,,,,,
C=CC(C)(CCC=C(C)C)OC(=O)CC(C)C (stereo not given),inactive,inactive,,,inactive,,inactive,inactive,inactive,inactive,75.3 µM (active),133 µM (active),119 µM (active),,,,,,,
O=S(=O)(O)c1cc(S(=O)(=O)O)c2ccc3c(S(=O)(=O)O)cc(S(=O)(=O)O)c4ccc1c2c43,inactive,inactive,inactive,inactive,inactive,inactive,inactive,inactive,inactive,inactive,,,,,,,,,,
O=c1n(CCO)c(=O)n(CCO)c(=O)n1CCO,inactive,inactive,inactive,inactive,inactive,inactive,inactive,inactive,inactive,inactive,,,,,,,,,,
O=c1c2ccccc2oc2ccccc12,inactive,inactive,inactive,inactive,inactive,inactive,inactive,inactive,inactive,inactive,,,,,,,,,,
CC(C)CC(O)Cc1ccccc1 (stereo not given),inactive,inactive,inactive,inactive,inactive,inactive,inactive,inactive,inactive,inactive,,,,,,,,,,
O=C1CCCCCCCCCCC(=O)OCCO1,inactive,inactive,inactive,inactive,inactive,inactive,inactive,inactive,inactive,inactive,,,,,,,,,,
CC(C)(c1cc(Br)c(OCCO)c(Br)c1)c1cc(Br)c(OCCO)c(Br)c1,,,,,inactive,,,inactive,,,36.7 µM (active),15.6 µM (active),36.6 µM (active),38.7 µM (active),45.3 µM (active),10.5 µM (active),0.22 µM (active),36 µM (active),,
NC(CO)(CO)CO,inactive,inactive,inactive,inactive,inactive,inactive,inactive,inactive,inactive,inactive,,,,,,,,,,
Cc1c(C)c([N+](=O)[O-])c(C(C)(C)C)c([N+](=O)[O-])c1C,inactive,inactive,inactive,inactive,inactive,inactive,inactive,inactive,,inactive,,,,,,,5.92 µM (active),,,
Cc1cc(O)c(Cl)c(C)c1Cl,inactive,inactive,,inactive,inactive,inactive,inactive,inactive,inactive,inactive,23.9 µM (active),,,,,,,,,
O=c1[nH]nc(-c2ccc([N+](=O)[O-])o2)o1,inactive,inactive,inactive,inactive,inactive,,inactive,inactive,inactive,inactive,,,87.6 µM (active),,,,,,,
CCCCCCOC(=O)C(C)CC (stereo not given),inactive,inactive,inactive,inactive,inactive,inactive,inactive,inactive,inactive,inactive,,,,,,,,,,
CCCc1ccc(OC)cc1,inactive,inactive,inactive,inactive,inactive,inactive,inactive,inactive,inactive,inactive,,,,,,,,,,
CCC(Cc1ccccc1)(C(=O)c1ccc(N2CCOCC2)cc1)N(C)C (stereo not given),inactive,inactive,inactive,inactive,inactive,,inactive,inactive,,inactive,,,72.1 µM (active),,,,73.1 µM (active),,,
CCO[Si](C)(OCC)OCC,inactive,inactive,inactive,inactive,inactive,inactive,inactive,inactive,inactive,inactive,,,,,,,,,,
Oc1ccc(Cl)cc1Cc1cc(Cl)ccc1O,,inactive,inactive,,inactive,,,,,inactive,,7.95 µM (active),17.6 µM (active),3.51 µM (active),,15.4 µM (active),3.08 µM (active),,3.46 µM (active),
CCCCCCCOC(=O)CCC,inactive,inactive,inactive,inactive,inactive,inactive,inactive,inactive,inactive,inactive,,,,,,,,,,
CC(C)(C)C(=O)C=Cc1ccc(Cl)cc1,inactive,,inactive,,inactive,,,,inactive,inactive,,17.2 µM (active),26 µM (active),,26.5 µM (active),169 µM (active),,,12.3 µM (active),
CC1=NC(C)OC1C (stereo not given),inactive,inactive,,inactive,inactive,,inactive,inactive,inactive,inactive,153 µM (active),,100 µM (active),,,,,,,
CCc1nccnc1C,inactive,inactive,inactive,inactive,inactive,inactive,inactive,inactive,inactive,inactive,,,,,,,,,,
CN1C(=O)N(C)C(O)C1O (stereo not given),inactive,inactive,inactive,inactive,inactive,inactive,inactive,inactive,inactive,inactive,,,,,,,,,,

Structure (SMILES),outcome [1],outcome [2],outcome [3],outcome [4],outcome [5],outcome [6],outcome [7],outcome [8],outcome [9],outcome [10],AC50 [3],AC50 [4],AC50 [6],AC50 [1],AC50 [2],AC50 [7],AC50 [9],AC50 [10],AC50 [8],AC50 [5]
Nc1cccc(C(F)(F)F)c1,inactive,inactive,inactive,inactive,inactive,inactive,inactive,inactive,inactive,inactive,,,,,,,,,,
C=CC(=O)OCCOC1C2CCC1C1CC=CC12 (stereo not given),inactive,inactive,inactive,inactive,inactive,inactive,inactive,inactive,inactive,inactive,,,,,,,,,,
CC(=O)OCCC1CCCCC1,inactive,inactive,inactive,inactive,inactive,inactive,inactive,inactive,inactive,inactive,,,,,,,,,,
Cc1ccc(C(C)c2ccc(C)c(C)c2)cc1C,inactive,inactive,,,inactive,,inactive,inactive,inactive,inactive,40.9 µM (active),117 µM (active),48.7 µM (active),,,,,,,
O=C1CCC(=O)N1Cl,inactive,inactive,inactive,inactive,inactive,inactive,inactive,inactive,inactive,inactive,,,,,,,,,,
O=C(O)c1ccccc1Nc1cccc(C(F)(F)F)c1,inactive,inactive,inactive,,inactive,,inactive,inactive,inactive,inactive,,9.37 µM (active),60 µM (active),,,,,,,
CC(=O)c1ccc[nH]1,inactive,inactive,inactive,inactive,inactive,inactive,inactive,inactive,inactive,inactive,,,,,,,,,,
CCCCCCC(O)CO (stereo not given),inactive,inactive,inactive,inactive,inactive,inactive,inactive,inactive,inactive,inactive,,,,,,,,,,
O=C1CCCC1,inactive,inactive,inactive,inactive,inactive,inactive,inactive,inactive,inactive,inactive,,,,,,,,,,
CC(=O)OCC(=O)[C@@]12N=C(C)O[C@@H]1C[C@H]1[C@@H]3CCC4=CC(=O)C=C[C@]4(C)[C@H]3[C@@H](O)C[C@@]12C,inactive,inactive,inactive,inactive,inactive,inactive,inactive,inactive,,inactive,,,,,,,27.5 µM (active),,,
COCCCOCCCOC,inactive,inactive,inactive,inactive,inactive,inactive,inactive,inactive,inactive,inactive,,,,,,,,,,
NC(=O)NNC(N)=O,inactive,inactive,inactive,inactive,inactive,inactive,inactive,inactive,inactive,inactive,,,,,,,,,,
C=C1C2CCC(C2)C1(C)C (stereo not given),inactive,inactive,inactive,inactive,inactive,inactive,inactive,inactive,inactive,inactive,,,,,,,,,,
O=C1CC2CC1C1CCCC21 (stereo not given),inactive,inactive,inactive,inactive,inactive,inactive,inactive,inactive,inactive,inactive,,,,,,,,,,
COC(F)(F)C(F)(C(F)(F)F)C(F)(F)F,inactive,inactive,inactive,inactive,inactive,inactive,inactive,inactive,inactive,inactive,,,,,,,,,,
N[C@H]1C(O)O[C@H](CO)[C@H](O)[C@@H]1O (stereo not given in full),inactive,inactive,inactive,inactive,inactive,inactive,inactive,inactive,inactive,inactive,,,,,,,,,,
CC(=O)C=CC1C(C)=CCC(C)C1(C)C (stereo not given),inactive,inactive,inactive,inactive,inactive,inactive,inactive,inactive,inactive,inactive,,,,,,,,,,
C=CC(=O)NC(C)(C)CS(=O)(=O)O,inactive,inactive,inactive,inactive,inactive,inactive,inactive,,inactive,inactive,,,,,,,,,15.8 µM (active),
FC(F)=C(F)OC(F)(F)C(F)(F)C(F)(F)F,inactive,inactive,inactive,inactive,inactive,inactive,inactive,inactive,inactive,inactive,,,,,,,,,,
Nc1ccc(N=Nc2ccccc2)c(N)n1,inactive,inactive,inactive,,,inactive,inactive,inactive,inactive,inactive,,48.5 µM (active),,,,,,,,23.5 µM (active)
SCCc1cnccn1,inactive,inactive,,inactive,inactive,,inactive,,,inactive,53.9 µM (active),,27.8 µM (active),,,,27.6 µM (active),,23.1 µM (active),
O=c1cc[nH]c(=S)[nH]1,inactive,inactive,inactive,inactive,inactive,inactive,inactive,inactive,inactive,inactive,,,,,,,,,,
CCOc1nc(F)cc2nc(S(=O)(=O)Nc3c(Cl)cccc3C(=O)OC)nn12,inactive,inactive,inactive,inactive,inactive,inactive,inactive,inactive,inactive,inactive,,,,,,,,,,
